Laboratory results from PubChem BioAssay (NCATS).
“And” between values parts separate entries of the source, which are not always exact repeats. Equal values may be shown once. Records with an inconclusive call do not appear. Entries that show only a call come without a potency. Where a structure was tested more than once in an assay, its records may differ in their call. Unmarked numbers belong to inactive results. The source made the active and inactive calls. Calls follow the shape of the dose curve; as a rule, active = well fitted inhibition curve with a large enough effect; inconclusive = small, poorly fitted or top-dose-only effect; inactive = flat fitted curve, though single readings scatter.

How the values were obtained:
P93_24 = assay: qHTS profiling for inhibitors of Plasmodium falciparum proliferation (AID 504749); conditions: P. falciparum in erythrocytes, SYBR Green DNA, 72 h; series mostly up to 28.7 µM
Method in brief: (§1)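 Readout was DNA-dye fluorescence from lysed cultures, ex 485/em 535 nm. Parasitized red cells had grown 72 h with compound; data scaled between 0.29 uM artemisinin and DMSO wells and corrected using vehicle-only plates.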

P94_40 = assay: as above; conditions: P. falciparum in erythrocytes, SYBR Green DNA, 72 h; series mostly up to 28.7 µM
Method in brief: as §1

PAD = assay: as above; conditions: P. falciparum in erythrocytes, SYBR Green DNA, 72 h; series mostly up to 28.7 µM
Method in brief: as §1

PC15 = assay: as above; conditions: P. falciparum in erythrocytes, SYBR Green DNA, 72 h; series mostly up to 28.7 µM
Method in brief: as §1

PC26 = assay: as above; conditions: P. falciparum in erythrocytes, SYBR Green DNA, 72 h; series mostly up to 28.7 µM
Method in brief: as §1

PC49 = assay: as above; conditions: P. falciparum in erythrocytes, SYBR Green DNA, 72 h; series mostly up to 28.7 µM
Method in brief: as §1

SC27B = assay: as above; conditions: P. falciparum in erythrocytes, SYBR Green DNA, 72 h; series mostly up to 28.7 µM
Method in brief: as §1

TAB109 = assay: as above; conditions: P. falciparum in erythrocytes, SYBR Green DNA, 72 h; series mostly up to 28.7 µM
Method in brief: as §1

TAB113 = assay: as above; conditions: P. falciparum in erythrocytes, SYBR Green DNA, 72 h; series mostly up to 28.7 µM
Method in brief: as §1

TAB165 = assay: as above; conditions: P. falciparum in erythrocytes, SYBR Green DNA, 72 h; series mostly up to 28.7 µM
Method in brief: as §1

W2 = assay: as above; conditions: P. falciparum in erythrocytes, SYBR Green DNA, 72 h; series mostly up to 28.7 µM
Method in brief: as §1

CRL-7250 = normal cell line; assay: Cytotoxic Profiling of Annotated Libraries Using Quantitative High-Throughput Screening (AID 1296008); conditions: Five cell lines viability, CellTiter-Glo ATP luminescence, 48-72 h; max response: active compounds read low
Method in brief: (§2)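 Cells exposed to compounds for 48 or 72 hr at 37 degrees Celsius. Viability read as ATP-coupled luminescence with CellTiter-Glo after 10 min at room temperature.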

HEK293 = assay: as above; conditions: Five cell lines viability, CellTiter-Glo ATP luminescence, 48-72 h; max response: active compounds read low
Method in brief: as §2

HaCat [1] = assay: as above; conditions: Five cell lines viability, CellTiter-Glo ATP luminescence, 48-72 h; max response: active compounds read low
Method in brief: as §2

KB-3-1 = assay: as above; conditions: Five cell lines viability, CellTiter-Glo ATP luminescence, 48-72 h; max response: active compounds read low
Method in brief: as §2

NIH3T3 = assay: as above; conditions: Five cell lines viability, CellTiter-Glo ATP luminescence, 48-72 h; max response: active compounds read low
Method in brief: as §2

HACAT [2] = assay: qHTS assay to identify novel small-molecules to repurpose for Merkel cell carcinoma treatment (AID 1296009); conditions: MCC and control cell lines, CellTiter-Glo viability, 72 h
Method in brief: (§3)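 Cells were incubated with compound for 72 hr at 37 degree celsius before CellTiter-Glo addition. Luminescence was normalized with no-cell wells as full cytotoxicity and DMSO as baseline.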

MCC-13 = assay: as above; conditions: MCC and control cell lines, CellTiter-Glo viability, 72 h; series mostly up to 46 µM
Method in brief: as §3

MCC-26 = assay: as above; conditions: MCC and control cell lines, CellTiter-Glo viability, 72 h; series mostly up to 46 µM
Method in brief: as §3

HEK293T = assay: as above; conditions: MCC and control cell lines, CellTiter-Glo viability, 72 h; at 44.8 µM (top of the series) unless noted
Method in brief: as §3

[3] = at 44.8 µM (top of the series) unless noted
Also: nearly all actives have a fitted effect of over 60% in size.
Potency is read from the fitted curve at half-maximal effect.

For `O=C(O)c1cc(=O)[nH]c(=O)[nH]1`, the Potency (P93_24) was “inactive”, the Potency (P94_40) was “inactive” and the Potency (PAD) was “inactive”. The Potency (PC15) was “inactive”, the Potency (PC26) was “inactive” and the Potency (PC49) was “inactive”. The Potency (SC27B) was “inactive”, the Potency (TAB109) was “inactive” and the Potency (TAB113) was “inactive”. For the same compound, the Potency (TAB165) was “inactive”, the Potency (W2) was “inactive” and the max response (CRL-7250) was 0.562%. For the same compound, the outcome (CRL-7250) was “inactive”, the max response (HEK293) was -5.89% and -6.58% and the max response (HaCat [1]) was -18%. The outcome (HaCat [1]) was “inactive”, the max response (KB-3-1) was -14.3% and 1.15% and the max response (NIH3T3) was 3.37%. For the same compound, the outcome (HACAT [2]; [3]) was “inactive”, the Potency (MCC-13) was “inactive” and the Potency (MCC-26) was “inactive”.

For `Cn1nnc2c(C(N)=O)ncn2c1=O`, the Potency (P93_24) was “inactive”, the Potency (P94_40) was “inactive” and the Potency (PAD) was “inactive”. For the same compound, the Potency (PC15) was “inactive”, the Potency (PC26) was “inactive” and the Potency (PC49) was “inactive”. For the same compound, the Potency (SC27B) was “inactive”, the Potency (TAB109) was “inactive” and the Potency (TAB113) was “inactive”. For the same compound, the Potency (TAB165) was “inactive”, the Potency (W2) was “inactive” and the max response (CRL-7250) was 3.05%. For the same compound, the outcome (CRL-7250) was “inactive”, the max response (HEK293) was 1.76% and -7.24% and the max response (HaCat [1]) was 0.848%. The outcome (HaCat [1]) was “inactive”, the max response (KB-3-1) was 3.98% and 7.43% and the max response (NIH3T3) was -16.1%. The outcome (NIH3T3) was “inactive”, the outcome (HACAT [2]; [3]) was “inactive” and the Potency (MCC-13) was “inactive”. The Potency (MCC-26) was “inactive”.

In the case of `CN1CCN(c2c(F)cc3c(=O)c(C(=O)O)cn4c3c2OCN4C)CC1`, the Potency (P94_40) is reported as “inactive”, the Potency (PAD) is reported as “inactive” and the Potency (PC15) is reported as “inactive”. The Potency (PC26) was “inactive”, the Potency (PC49) was “inactive” and the Potency (SC27B) was “inactive”. The Potency (TAB109) was “inactive”, the Potency (TAB113) was “inactive” and the Potency (TAB165) was “inactive”. The max response (CRL-7250) was -0.174%, the outcome (CRL-7250) was “inactive” and the max response (HEK293) was -2.04%. For the same compound, the outcome (HEK293) was “inactive”, the outcome (HaCat [1]) was “inactive” and the max response (KB-3-1) was -7.62%. The outcome (KB-3-1) was “inactive”, the max response (NIH3T3) was 2.5% and 4.99% and the outcome (HACAT [2]; at 17.4 µM (top of the series)) was “inactive”. The outcome (HACAT [2]; at 44.8 µM (top of the series)) was “inactive”, the outcome (HEK293T) was “inactive [at 17.4 µM]” and the Potency (MCC-13) was “inactive”. The Potency (MCC-26) was “inactive”.

In the case of `COc1cc([C@@H]2c3cc4c(cc3[C@H](O)[C@H]3COC(=O)[C@H]23)OCO4)cc(OC)c1OC`, the Potency (P93_24) is reported as 2.24 µM (active), the Potency (P94_40) is reported as 2.51 µM (active) and the Potency (PAD) is reported as 3.55 µM (active). For the same compound, the Potency (PC15) was 1.78 µM (active), the Potency (PC26) was 8.49 µM (active) and the Potency (PC49) was 8.91 µM (active). The Potency (SC27B) was 4.47 µM (active), the Potency (TAB109) was 2.51 µM (active) and the Potency (TAB113) was 3.16 µM (active). For the same compound, the Potency (TAB165) was 2.24 µM (active), the Potency (W2) was 1.69 µM (active) and the Potency (CRL-7250) was 0.0299 µM (active). The max response (CRL-7250) was -103%, the Potency (HEK293) was 0.0422 µM (active) and the max response (HEK293) was -87.1%. The outcome (HaCat [1]) was “inactive”, the Potency (KB-3-1) was 32.6 nM (active) and 0.8 nM (active) and the outcome (HACAT [2]; [3]) was “inactive”. For the same compound, the Potency (MCC-13) was 94.4 nM (active) and 2.6 nM (active).

In the case of `CC(C)OC(=O)OCOP(=O)(CO[C@H](C)Cn1cnc2c(N)ncnc21)OCOC(=O)OC(C)C`, the max response (CRL-7250) is reported as -6.19%, the outcome (CRL-7250) is reported as “inactive” and the max response (HEK293) is reported as -4.37%. The outcome (HEK293) was “inactive”, the outcome (HaCat [1]) was “inactive” and the outcome (KB-3-1) was “inactive”. The max response (NIH3T3) was -4.05% and -25.8%, the outcome (HACAT [2]; [3]) was “inactive” and the outcome (HEK293T) was “inactive”. The Potency (MCC-13) was “inactive” and the Potency (MCC-26) was “inactive”.

With `C[C@]12C=CC(=O)C=C1CC[C@@H]1[C@@H]2C(=O)C[C@@]2(C)[C@H]1CC[C@]2(O)C(=O)CO` the Potency (P93_24) was “inactive”, the Potency (P94_40) was “inactive” and the Potency (PAD) was “inactive”. The Potency (PC15) was “inactive”, the Potency (PC26) was “inactive” and the Potency (PC49) was “inactive”. The Potency (SC27B) was “inactive”, the Potency (TAB109) was “inactive” and the Potency (TAB165) was “inactive”. The Potency (W2) was “inactive”, the max response (CRL-7250) was 2.58% and the outcome (CRL-7250) was “inactive”. For the same compound, the max response (HEK293) was -4.32% and 0.184%, the max response (HaCat [1]) was -8.77% and -10.7% and the max response (KB-3-1) was 9.07% and 4.76%. The max response (NIH3T3) was -5.75%, the outcome (NIH3T3) was “inactive” and the Potency (MCC-13) was “inactive”.

`CNS(=O)(=O)Cc1ccc2[nH]cc(CCN(C)C)c2c1` was tested, and the Potency (P93_24) was “inactive”, the Potency (P94_40) was “inactive” and the Potency (PAD) was “inactive”. For the same compound, the Potency (PC15) was “inactive”, the Potency (PC26) was “inactive” and the Potency (PC49) was “inactive”. The Potency (SC27B) was “inactive”, the Potency (TAB109) was “inactive” and the Potency (TAB113) was “inactive”. For the same compound, the Potency (TAB165) was “inactive”, the max response (CRL-7250) was -6.22% and the outcome (CRL-7250) was “inactive”. For the same compound, the max response (HEK293) was 2.84%, the outcome (HEK293) was “inactive” and the outcome (HaCat [1]) was “inactive”. The max response (KB-3-1) was -7.88% and 1.69%, the max response (NIH3T3) was -1.5% and the outcome (NIH3T3) was “inactive”. The outcome (HACAT [2]; [3]) was “inactive”, the outcome (HEK293T) was “inactive” and the Potency (MCC-13) was “inactive”.

With `NS(=O)(=O)c1cc2c(cc1Cl)NC(C(Cl)Cl)NS2(=O)=O` (centres undefined) the max response (CRL-7250) was -3.96%, the outcome (CRL-7250) was “inactive” and the max response (HaCat [1]) was -16.1%. For the same compound, the outcome (HaCat [1]) was “inactive”, the max response (KB-3-1) was 9.97% and the outcome (KB-3-1) was “inactive”. For the same compound, the max response (NIH3T3) was 3.32% and -1.25%, the outcome (HACAT [2]; [3]) was “inactive” and the outcome (HEK293T) was “inactive”. The Potency (MCC-13) was “inactive” and the Potency (MCC-26) was “inactive”.

With `CCC(C)(C)c1ccc(CC(C)CN2C[C@@H](C)O[C@@H](C)C2)cc1` (some centres undefined) the Potency (P93_24) was “inactive”, the Potency (P94_40) was “inactive” and the Potency (PAD) was “inactive”. For the same compound, the Potency (PC15) was “inactive”, the Potency (PC26) was “inactive” and the Potency (PC49) was “inactive”. For the same compound, the Potency (SC27B) was “inactive”, the Potency (TAB109) was “inactive” and the Potency (TAB113) was “inactive”. The Potency (TAB165) was “inactive”, the max response (CRL-7250) was 0.576% and the outcome (CRL-7250) was “inactive”. The max response (HEK293) was -0.508% and -3.77%, the outcome (HaCat [1]) was “inactive” and the max response (KB-3-1) was 0.53% and -5.13%. The max response (NIH3T3) was 3.97% and -6%, the outcome (HACAT [2]; [3]) was “inactive” and the Potency (MCC-13) was “inactive”. For the same compound, the Potency (MCC-26) was “inactive”.
